Experimental findings from PubChem BioAssay are described below.

Activity calls are given as the source filed them.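 Rule for the calls, unless noted: active = compounds whose cell count with miR-34 switched on is under 0.7 times the count with it off; inactive = the rest.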

The nature of assay [1]: sensitizers of A549 cells to miR-34 induction, primary screen, imaging, A549 dox-inducible miR-34, nuclei and caspase counts (AID 1347080). As to conditions: A549 miR-34 inducible, Hoechst nuclei count, 48 h.
Assay [2] in a line: survival rescue of mitochondrial mutant cells in low glucose, primary screen, MELAS cybrids, Rieske KO mouse fibroblasts, CellTiter-Glo (AID 1508586;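 active = mean z-score across replicates of 1.96 or higher in either the MELAS or the Rieske mutant cell line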;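 note: z relative to plate mean and SD of compound and empty wells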). (Cellular ATP, detected with luciferase, serves as a proxy for viable cell number.)
For assay [3], the system named is Hepatitis C virus NS3 helicase. In words: HCV NS3 helicase inhibitors, primary screen, biochemical, fluorescence polarization, LOPAC1280 library (AID 687035; in the data active = inhibition above about 37%). As to conditions: Purified HCV NS3 helicase, Cy5-dT15 ssDNA binding fluorescence polarization; stronger effect = higher value; concentration not given here. A general note: Polarisation of emitted light reports the rotation of a fluorescent probe.

Assay [4] can be described thus: Cy5 fluorescence quenching or enhancement artefacts, artefact control for HCV NS3 helicase inhibitor project, biochemical, LOPAC1280 (AID 687037; call rule not given here). As to conditions: Cy5-DNA-NS3h complex fluorescence interference counterscreen. (A counterscreen serves to expose hits that act by an unwanted route or on another target.)
Assay [5] is described as follows: phospholipid biosynthesis inhibitors in animal cells, primary screen, cell-based, LOPAC library, screen 4 (AID 1347384; call rule not given here). The note with it: phospholipid biosynthesis inhibition screen, at 10 µM.
Assay [6] can be described thus: viability rescue of complex I mutant cybrids, primary screen, cell-based, galactose medium, ATP luminescence (AID 1645843;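 active = z-score of at least 1.8 in each of two replicates, scored against plate mean and spread of sample wells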;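 note: positive z means more ATP and so rescue of galactose-driven cybrid death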). As to conditions: complex I mutant cybrid cells, 72 h, stronger effect = higher value.
Where [7] appears, read: stronger effect = lower value, cell number ratio, induced over uninduced.
[8] abbreviates: measured here: relative caspase fold change +Dox/-Dox.
The mark [9] stands for this setting: measured here: total cells with miR-34 induction, stronger effect = lower value.
Where [10] appears, read: measured here: total cells without miR-34 induction.
[11] abbreviates: MELAS cybrid survival, CellTiter-Glo 48 h, stronger effect = higher value.
Setting [12] is: Rieske KO mouse fibroblast survival, CellTiter-Glo 72 h.

In the case of `NC1(C(=O)NC(CCO)c2ccc(Cl)cc2)CCN(c2ncnc3[nH]ccc23)CC1` (stereo not given), the fold change is 1.01 (inactive) in assay [1] (setting [7]) and 0.36 in assay [1] (setting [8]). Moreover, the cell count in assay [1] (setting [9]) is 7310; in assay [1] (setting [10]) it was 7200. For the same molecule, the z-score in assay [2] (setting [11]) was -0.334 (inactive); in assay [2] (setting [12]), -0.0673.

Turning to `Cc1cc(Cn2cnc3c2CC(C(=O)O)N(C(=O)C(c2ccccc2)c2ccccc2)C3)ccc1N(C)C` (stereo not given), the fold change is 0.92 (inactive) in assay [1] (setting [7]) and 0.34 in assay [1] (setting [8]). The cell count was 8010 in assay [1] (setting [9]) and 8710 in assay [1] (setting [10]). Also, the values for the z-score in assay [2] (setting [11]) and in assay [2] (setting [12]) were 0.9 (inactive) and -1.41, respectively.

As a reminder, the inhibition is the change of the read-out against control, counted positive when it falls. Consider `COc1ccc(CCn2nnnc2C2(c3ccc(C)cc3)CC2)cc1`, for which the inhibition in assay [3] was -4% (inactive). Also, the fluorescence ratio (interference) in assay [4] was 1.1 (inactive). Besides, the fold change in assay [1] (setting [7]) was 1.09 (inactive); in assay [1] (setting [8]), 0.893. Besides, the values for the cell count in assay [1] (setting [9]) and in assay [1] (setting [10]) were 8770 and 8010, respectively. Further, the result in assay [5] was inactive. The z-score in assay [6] is -0.23 (inactive).

In the case of `COC1C[C@H]2CCC(C)[C@@](O)(O2)C(=O)C(=O)N2CCCC[C@H]2C(=O)OC(C(C)CC2CCC(OP(C)(C)=O)C(OC)C2)CC(=O)C(C)C=C(C)C(O)C(OC)C(=O)C(C)CC(C)C=CC=CC=C1C` (stereo not given in full), the values for the fold change in assay [1] (setting [7]) and in assay [1] (setting [8]) were 1.07 (inactive) and 0.835, respectively. Also, the figures for the cell count in assay [1] (setting [9]) and in assay [1] (setting [10]) were 4570 and 4270, respectively. Also, the z-score in assay [2] (setting [11]) was 0.709 (inactive); in assay [2] (setting [12]) it was 1.92.

Consider `Cc1cc(NC2CCCCC2)nc(-n2nc(C)cc2C)n1`, for which, in assay [3], the inhibition is -5% (inactive). In addition, the fluorescence ratio (interference) in assay [4] is 1 (inactive). Also, the fold change in assay [1] (setting [7]) is 1.09 (inactive); in assay [1] (setting [8]) it was 0.728. In addition, the figures for the cell count in assay [1] (setting [9]) and in assay [1] (setting [10]) were 9360 and 8610, respectively. Also, in assay [5], the outcome was inactive. Also, the z-score in assay [6] was -1.04 (inactive).

For `CCN1C(=CC(C)=O)Sc2ccc(OC)cc21`, the fold change in assay [1] (setting [7]) is 0.889 (inactive); in assay [1] (setting [8]), 0.354. Moreover, the values for the cell count in assay [1] (setting [9]) and in assay [1] (setting [10]) were 6850 and 7700, respectively. For the same molecule, the z-score in assay [2] (setting [11]) is 0.342 (inactive); in assay [2] (setting [12]) it was 1.67.

For the molecule `Cc1cc2c(C(=O)NCC(C)c3ccccc3)c(O)c(O)cc2c(O)c1-c1c(C)cc2c(C(=O)NCC(C)c3ccccc3)c(O)c(O)cc2c1O` (stereo not given), the fold change in assay [1] (setting [7]) is 1.07 (inactive); in assay [1] (setting [8]), 0.503. In addition, the cell count is 2050 in assay [1] (setting [9]) and 1910 in assay [1] (setting [10]). The z-score in assay [2] (setting [11]) was -0.836 (inactive); in assay [2] (setting [12]), -6.52.

For `N#CC(=C1SCC(c2ccc(Cl)cc2Cl)S1)n1ccnc1` (stereo not given), the fold change is 0.898 (inactive) in assay [1] (setting [7]) and 1.64 in assay [1] (setting [8]). For the same molecule, the cell count amounted to 8130 in assay [1] (setting [9]) and 9050 in assay [1] (setting [10]). The figures for the z-score in assay [2] (setting [11]) and in assay [2] (setting [12]) were -0.162 (inactive) and -0.0913, respectively.

For `C#C[C@@]1(O)CC[C@H]2[C@@H]3CCc4cc(O)ccc4[C@@H]3CC[C@@]21C`, the fold change in assay [1] (setting [7]) was 0.952 (inactive); in assay [1] (setting [8]) it was 0.969. In addition, the cell count is 6120 in assay [1] (setting [9]) and 6420 in assay [1] (setting [10]). In addition, the z-score is 0.773 (inactive) in assay [2] (setting [11]) and 0.776 in assay [2] (setting [12]).

On to `CC(C)N(CC1OC(n2cnc3c(N)ncnc32)C(O)C1O)C1CC(CCc2nc3ccc(C(C)(C)C)cc3[nH]2)C1` (stereo not given), for which the results for the fold change in assay [1] (setting [7]) and in assay [1] (setting [8]) were 0.923 (inactive) and 0.796, respectively. In addition, the cell count was 8950 in assay [1] (setting [9]) and 9700 in assay [1] (setting [10]). Also, the z-score in assay [2] (setting [11]) is -0.166 (inactive); in assay [2] (setting [12]), -0.146.

For the molecule `CCNC(=O)c1[nH]nc(-c2cc(Cl)c(O)cc2O)c1-c1ccc(OC)cc1`, the values for the fold change in assay [1] (setting [7]) and in assay [1] (setting [8]) were 1.1 (inactive) and 0.416, respectively. Also, the figures for the cell count in assay [1] (setting [9]) and in assay [1] (setting [10]) were 3020 and 2740, respectively. Besides, the z-score in assay [2] (setting [11]) was 2.3 (active); in assay [2] (setting [12]), -0.612.

For the molecule `CN(C)C(=O)Nc1cccc(-c2ccc(N(C)C)cc2)c1`, the fold change in assay [1] (setting [7]) is 0.935 (inactive); in assay [1] (setting [8]), 0.582. For the same molecule, the results for the cell count in assay [1] (setting [9]) and in assay [1] (setting [10]) were 7650 and 8180, respectively. Also, the z-score was -0.267 (inactive) in assay [2] (setting [11]) and -1.04 in assay [2] (setting [12]).

With `COc1ccc(-c2ccc3c(N4CCOCC4C)nc(N4CCOCC4C)nc3n2)cc1CO` (stereo not given), the fold change in assay [1] (setting [7]) is 0.853 (inactive); in assay [1] (setting [8]), 1.28. Further, the cell count in assay [1] (setting [9]) was 2360; in assay [1] (setting [10]) it was 2770. Further, the z-score in assay [2] (setting [11]) is 5.74 (active); in assay [2] (setting [12]), -3.07.

For `CC1C=CC=CC=CC=CC=CC=CC=CC(OC2OC(C)C(O)C(N)C2O)CC2O[C@@](O)(CC(O)CC(O)C(O)CCC(O)CC(O)CC(=O)OC(C)C(C)C1O)CC(O)C2C(=O)O` (stereo not given in full), the results for the fold change in assay [1] (setting [7]) and in assay [1] (setting [8]) were 0.819 (inactive) and 1.3, respectively. In addition, the cell count in assay [1] (setting [9]) was found to be 6680; in assay [1] (setting [10]) it was 8160. The z-score is -0.196 (inactive) in assay [2] (setting [11]) and 0.383 in assay [2] (setting [12]).

As to `Cc1cn(C2OC(CO)C(O)C2F)c(=O)[nH]c1=O` (stereo not given), the fold change was 0.93 (inactive) in assay [1] (setting [7]) and 0.942 in assay [1] (setting [8]). The cell count in assay [1] (setting [9]) is 9750; in assay [1] (setting [10]), 10500. For the same molecule, the values for the z-score in assay [2] (setting [11]) and in assay [2] (setting [12]) were -0.347 (inactive) and 0.612, respectively.

Turning to `CC1C[C@@H]2[C@@H](C(O)C[C@@]3(C)[C@H]2CC[C@@]3(O)C(=O)CO)[C@@]2(C)C=CC(=O)C=C12` (stereo not given in full), the fold change in assay [1] (setting [7]) is 0.787 (inactive); in assay [1] (setting [8]), 1.42. Further, the cell count in assay [1] (setting [9]) worked out at 5500; in assay [1] (setting [10]), 6980. The figures for the z-score in assay [2] (setting [11]) and in assay [2] (setting [12]) were -0.489 (inactive) and -0.516, respectively.

For `CC(C)CC(NC(=O)C(CCc1ccccc1)NC(=O)CN1CCOCC1)C(=O)NC(Cc1ccccc1)C(=O)NC(CC(C)C)C(=O)[C@@]1(C)CO1` (stereo not given in full), the fold change in assay [1] (setting [7]) was 0.898 (inactive); in assay [1] (setting [8]), 1.94. In addition, the cell count in assay [1] (setting [9]) came to 778; in assay [1] (setting [10]) it was 867. In addition, the figures for the z-score in assay [2] (setting [11]) and in assay [2] (setting [12]) were -0.243 (inactive) and -3.69, respectively.

Turning to `Cc1onc(-c2c(Cl)cccc2Cl)c1C(=O)NC1C(=O)N2C1SC(C)(C)C2C(=O)O` (stereo not given), the figures for the fold change in assay [1] (setting [7]) and in assay [1] (setting [8]) were 0.869 (inactive) and 0.56, respectively. For the same molecule, the cell count in assay [1] (setting [9]) was determined as 8500; in assay [1] (setting [10]) it was 9780. Moreover, the z-score in assay [2] (setting [11]) is -0.165 (inactive); in assay [2] (setting [12]), -0.146.

Regarding `CC(NC(=O)CCc1nc2ccccc2c(=O)[nH]1)c1ccccc1` (stereo not given), the results for the fold change in assay [1] (setting [7]) and in assay [1] (setting [8]) were 0.914 (inactive) and 0.487, respectively. For the same molecule, the figures for the cell count in assay [1] (setting [9]) and in assay [1] (setting [10]) were 8620 and 9430, respectively. Also, the z-score is -0.406 (inactive) in assay [2] (setting [11]) and -0.138 in assay [2] (setting [12]).

Take `CC(C)(F)CC(NC(c1ccc(-c2ccc(S(C)(=O)=O)cc2)cc1)C(F)(F)F)C(=O)NC1(C#N)CC1` (stereo not given): the values for the fold change in assay [1] (setting [7]) and in assay [1] (setting [8]) were 0.826 (inactive) and 0.999, respectively. Besides, the figures for the cell count in assay [1] (setting [9]) and in assay [1] (setting [10]) were 7020 and 8500, respectively. In addition, the z-score in assay [2] (setting [11]) is -0.379 (inactive); in assay [2] (setting [12]), -0.123.

Take `CC(C)Oc1ccc(C(=O)NC(CNC(=O)CN(C)C)Cc2ccc(-c3cn4cccc(C(C)O)c4n3)cc2)cc1Cl` (stereo not given): the fold change in assay [1] (setting [7]) was 1 (inactive); in assay [1] (setting [8]) it was 0.389. In addition, the figures for the cell count in assay [1] (setting [9]) and in assay [1] (setting [10]) were 1600 and 1590, respectively. The z-score in assay [2] (setting [11]) is 1.36 (inactive); in assay [2] (setting [12]), -2.78.
